{
  "source": "ChEMBL document CHEMBL1157539",
  "about": "“Thousands of chemical starting points for antimalarial lead identification” (Nature, 2010)",
  "data": [
    {"system": "HepG2", "experiment": "GSK_TCMDC: Percent inhibition of human HepG2 cell line. Test compounds present at 10uM.", "assay_type": "functional", "units": {"Inhibition": "%"}, "values": [
      {"smiles": "CC(C)(C)c1ccccc1OC(=O)c1ccccc1", "Inhibition": 0},
      {"smiles": "O=C(O)C(F)(F)F.c1ccc(CCNCc2cccc(-c3ccc(CNc4ccc5ncccc5c4)cc3)c2)cc1", "Inhibition": 43},
      {"smiles": "CCCN(CCC)CCCOc1ccc(C(=O)c2c(-c3ccc(OCCCN(CCC)CCC)cc3)oc3ccc(Cl)cc23)cc1.Cl", "Inhibition": 100},
      {"smiles": "CC(=O)c1ccc(NC(=O)C2c3ccccc3C(=O)N(CC(C)C)C2c2cccs2)cc1", "note": "(centres undefined)", "Inhibition": 13},
      {"smiles": "C=CCc1cc(Cc2cnc(N)nc2N)c2ccc(C)nc2c1O", "Inhibition": 51},
      {"smiles": "Cl.c1ccc(-c2cc(NCCNc3cc(-c4ccccc4)nc4ccccc34)c3ccccc3n2)cc1", "Inhibition": 0},
      {"smiles": "COc1ccc(F)cc1-c1cccc(CNC2CCN(CC3Cn4c(=O)ccc5ccc(F)c3c54)CC2)c1.O=C(O)C(F)(F)F", "note": "(centres undefined)", "Inhibition": 46},
      {"smiles": "COc1ccccc1-n1ccnc1SCC(=O)Nc1cccc(C(F)(F)F)c1", "Inhibition": 1},
      {"smiles": "O=c1cc(NCCCNCc2cc(C(F)(F)F)ccc2F)[nH]c2ccccc12", "Inhibition": 0},
      {"smiles": "Cc1ccc(OCCCCONC(=O)c2ccccc2)cc1", "Inhibition": 6},
      {"smiles": "Cc1ccc(C)c(NC(=O)Nc2ccc(Nc3nc(C)cc(N4CCOCC4)n3)cc2)c1", "Inhibition": 88},
      {"smiles": "N=C(N)NC(=O)Nc1cc(F)c(Cl)c(Br)c1", "Inhibition": 0},
      {"smiles": "CC(CC(=O)NCC1(c2ccc(F)cc2Cl)CCOCC1)C(=O)c1ccc(Cl)cc1", "note": "(centres undefined)", "Inhibition": 6},
      {"smiles": "CN(CCCNc1ccc(C(=O)Nc2ccc(C(F)(F)F)cc2)cc1[N+](=O)[O-])Cc1ccccc1", "Inhibition": 25},
      {"smiles": "Nc1cc2c(C3CCN(CC4CCN(C(=O)/C=C/c5ccc(Cl)c(Cl)c5)CC4)CC3)c[nH]c2cn1", "Inhibition": 0},
      {"smiles": "Cc1cc(N)nc2ccc(-c3ccc(CN)cc3)cc12", "Inhibition": 4},
      {"smiles": "CN1CCCc2ccc(NC(=O)c3cnc(-c4ccccc4)cn3)cc21", "Inhibition": 24},
      {"smiles": "CCNCc1ccc(-c2cccc(-c3nc4ccccc4[nH]3)c2)cc1.O=C(O)C(F)(F)F", "Inhibition": 26},
      {"smiles": "CCCCOC(=O)c1ccc(Nc2cc(C)nc3ccc(OC)cc23)cc1", "Inhibition": 4},
      {"smiles": "Cc1cccc2nc(-c3cccc(-c4cccc(NC(=O)CNc5ccc(C(N)=O)cc5)c4)c3)[nH]c12", "Inhibition": 15},
      {"smiles": "CCCOc1ccc2ccccc2c1CNCCCCCCNCc1c(OCCC)ccc2ccccc12.CS(=O)(=O)O", "Inhibition": 100},
      {"smiles": "O=C(NC1CCC(N2CCN(c3cccc(C(F)(F)F)c3)CC2)CC1)c1cc2ccccc2[nH]1", "note": "(centres undefined)", "Inhibition": 23},
      {"smiles": "CN(C)Cc1ccc(-c2cc3c(-c4ccc(CN(C)C)cc4)ccnc3[nH]2)cc1.O=C(O)C(F)(F)F", "Inhibition": 86},
      {"smiles": "COc1ccc(C2C(C(=O)OC3CCCCC3)=C(C)NC3=C2C(=O)CCC3)cc1Br", "note": "(centres undefined)", "Inhibition": 7},
      {"smiles": "Nc1cc(-c2ccc3ccccc3c2)nc2ccccc12", "Inhibition": 19},
      {"smiles": "CC(C)NCc1ccc(-c2cccc(-c3nc4ccccc4[nH]3)c2)cc1.O=C(O)C(F)(F)F", "Inhibition": 21},
      {"smiles": "CCOC(=O)CNCC(=O)c1ccc(OCc2ccccc2)cc1.Cl", "Inhibition": 4},
      {"smiles": "O=C(C=Cc1ccc(Cl)c(Cl)c1)NCCCCCN1CCC(CCCNS(=O)(=O)c2ccc(F)cc2)CC1", "Inhibition": 52},
      {"smiles": "Cc1ncccc1C(=O)Nc1cccc(-c2cccc(-c3nc4cccc(C)c4[nH]3)c2)c1", "Inhibition": 6},
      {"smiles": "N#Cc1ccccc1N1CCN(C2CCC(NC(=O)c3n[nH]c4cc(C(F)(F)F)ccc34)CC2)CC1", "note": "(centres undefined)", "Inhibition": 15},
      {"smiles": "COc1cc(CNC[C@@H](O)[C@H](Cc2ccccc2)NC(=O)c2cc(OC(C)C)cc(N3CCCCS3(=O)=O)c2)cc(OC)c1.Cl", "Inhibition": 7},
      {"smiles": "Cc1ccc(CN2CCCN(Cc3cccc(C(=O)Nc4ccc(C(C)(C)C)cc4)c3)CC2)s1.O=C(O)C(F)(F)F", "Inhibition": 31},
      {"smiles": "CCCNCc1ccc(-c2ccc(CN(CCOC)C(=O)Cc3cccnc3)cc2)nc1.O=C(O)C(F)(F)F", "Inhibition": 10},
      {"smiles": "Cc1cccc2nc(-c3ccc(-c4ccc(CN5CCN(C6CCN(C)CC6)CC5)cc4)s3)[nH]c12.O=C(O)C(F)(F)F", "Inhibition": 97},
      {"smiles": "Cc1nc(C)c(-c2ccc(Cl)cc2Cl)c(O)c1Br", "Inhibition": 3},
      {"smiles": "CN1CCN(c2ccc(-c3nc4ccc(OCc5cc(Cl)cc(Cl)c5)c(C(N)=O)c4[nH]3)cc2)CC1", "Inhibition": 45},
      {"smiles": "O=C(/C=C/c1ccc(Cl)c(Cl)c1)NCCCCCN1CCCC(CNC(=O)Nc2ccc(Oc3ccccc3)cc2)C1", "note": "(centres undefined)", "Inhibition": 26},
      {"smiles": "O=C(CC(=O)C(F)(F)F)c1ccc2c(c1)OCO2", "Inhibition": 44},
      {"smiles": "CC(C)C[C@H](NC(=O)c1cc2cc(OCCN3CCNCC3)ccc2o1)C(=O)NC1CC[C@@H](C)N(C(=O)Nc2ccc(Cl)cc2)CC1=O.O=C(O)C(F)(F)F", "note": "(some centres undefined)", "Inhibition": 0}
    ]}
  ]
}
